Assay results taken from PubChem BioAssay (EPA / NIEHS).
“And” between values parts separate entries of the source, which are not always exact repeats. Equal entries are not always repeated. Inconclusive results are not listed. The source made the active and inactive calls. The calls were made as follows, unless noted: active = hit-call score of the fitted dose curve at least 0.9, where 1 is the maximum; inactive = score below 0.9.

Experiments:
[1] = read-out: Monocyte Chemoattractant Protein-1 (MCP1), CCL2 (gene 6347); assay: BSK_SAg_MCP1: BioMAP Diversity Plus: SAg Assay for Monocyte Chemoattractant Protein-1 (MCP1) Biomarker Activity (AID 2283090); conditions: primary human HUVEC with PBMC; actives raise or lower the signal
Outline: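 MCP-1 levels in the endothelial–PBMC SAg co-culture were quantified by ELISA at 24 h post-dosing; both increases and decreases versus DMSO scored. Cytotoxicity monitored by SRB total protein in parallel cultures.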

[2] = read-out: E-selectin (Homo sapiens) (UniProt P16581); assay: BSK_SAg_Eselectin: BioMAP Diversity Plus: SAg Assay for Eselectin Biomarker Activity (AID 2283091); conditions: primary human HUVEC with PBMC; actives raise or lower the signal
Outline: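 Human umbilical vein endothelial cells co-cultured with peripheral blood mononuclear cells, SAg system. E-selectin is measured by ELISA 24 h after dosing and fitted bidirectionally against DMSO. Cytotoxicity is checked by SRB staining of parallel cultures.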

[3] = read-out: Monokine induced gamma interferon (MIG), CXCL9 (gene 4283); assay: BSK_SAg_MIG: BioMAP Diversity Plus: SAg Assay for Monokine induced gamma interferon (MIG) Biomarker Activity (AID 2283092); conditions: primary human HUVEC with PBMC; actives raise or lower the signal
Outline: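 Values reflect bidirectional fitting of ELISA-measured MIG against DMSO vehicle, taken 24 h after dosing of a co-culture of human umbilical vein endothelial cells and peripheral blood mononuclear cells.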

[4] = BSK_SAg_PBMCCytotoxicity: PBMC Cytotoxicity Assessment in the BioMAP Diversity Plus: SAg Assay (AID 2283093); conditions: primary human HUVEC with PBMC;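 also: PBMC viability measured as Alamar Blue reduction fluorescence at 546/580 nm; fitted both ways against DMSO so a hit may be loss or gain of signal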;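 as to AC50: PBMC superantigen activated with SEB plus TSST-1 one hour after compound addition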
Outline: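 Human umbilical vein endothelial cells co-cultured with PBMC; PBMC (75,000/well) pre-treated with compound 1 h, then activated with SEB and TSST-1 (20 ng/mL final each) for 90 h. Alamar Blue added 6 h, fluorescence 546/580 nm; bidirectional fit versus DMSO.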

[5] = read-out: Interleukin-8 (IL8), CXCL8 (gene 3576); assay: BSK_SAg_IL8: BioMAP Diversity Plus: SAg Assay for Interleukin-8 (IL8) Biomarker Activity (AID 2283094); conditions: primary human HUVEC with PBMC; actives raise or lower the signal
Outline: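 In this co-culture of human umbilical vein endothelium with peripheral blood mononuclear cells, IL-8 is assayed by ELISA at 24 h. DMSO serves as baseline for bidirectional curve fitting.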

[6] = BSK_SAg_Proliferation: Cell Proliferation Assessment in the BioMAP Diversity Plus: SAg Assay (AID 2283095); conditions: primary human HUVEC with PBMC;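 also: relative cell number as total protein by SRB absorbance in sub-confluent culture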
Outline: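 Readout is SRB-stained protein (560 nm) in a primary human HUVEC and PBMC co-culture; sub-confluent cultures are read at 96 h. Activity is fitted bidirectionally using DMSO as baseline.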

[7] = BSK_SAg_SRB: Viability Assessment in the BioMAP Diversity Plus: SAg Assay (AID 2283096); conditions: primary human HUVEC with PBMC;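 also: cells read one day after compound addition; hits may be either gain or loss of signal compared with DMSO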
Outline: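 Endothelial/PBMC primary human co-culture; compound 24 h; fix 10% TCA, stain 0.1% SRB, A560; protein content as cytotoxicity proxy; bidirectional curve fit, DMSO = baseline.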

[8] = target: human CYP19A1, CYP19A1 (gene 1588) (UniProt P11511); assay: NVS_ADME_hCYP19A1: NovaScreen (NVS) CYP450-related Enzyme Activity (ADME) Assay for human CYP19A1 (AID 2283098; active = hit-call score of the fitted dose curve at least 0.9, where 1 is the maximum;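 as to AC50: potency for inhibitors seen as loss of fluorescent enzyme signal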)
Sequence of human CYP19A1, CYP19A1 (gene 1588) (P11511 whole entry, looked up): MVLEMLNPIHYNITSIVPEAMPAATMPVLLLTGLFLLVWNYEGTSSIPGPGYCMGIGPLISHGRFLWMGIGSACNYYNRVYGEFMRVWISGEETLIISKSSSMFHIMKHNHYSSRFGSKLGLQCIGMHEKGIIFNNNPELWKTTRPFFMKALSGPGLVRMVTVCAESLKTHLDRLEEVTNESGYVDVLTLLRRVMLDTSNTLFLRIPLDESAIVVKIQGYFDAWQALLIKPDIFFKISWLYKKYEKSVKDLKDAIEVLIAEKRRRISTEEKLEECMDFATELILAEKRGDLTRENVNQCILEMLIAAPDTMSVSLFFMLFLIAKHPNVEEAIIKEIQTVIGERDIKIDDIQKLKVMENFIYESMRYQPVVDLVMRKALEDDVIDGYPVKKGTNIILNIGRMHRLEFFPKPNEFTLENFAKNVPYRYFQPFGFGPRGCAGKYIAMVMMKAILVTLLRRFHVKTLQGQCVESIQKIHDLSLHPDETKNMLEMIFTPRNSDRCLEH
Outline: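 Cell-free enzyme assay with recombinant protein and a specific fluorogenic substrate, read by fluorescence intensity 0.5 h after dosing. Primary screen ran in duplicate at 10 uM; actives were retested in concentration series. Loss of signal versus acetonitrile baseline.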

[9] = target: human CYP1A1, CYP1A1 (gene 1543) (UniProt P04798); assay: NVS_ADME_hCYP1A1: NovaScreen (NVS) CYP450-related Enzyme Activity (ADME) Assay for human CYP1A1 (AID 2283100; active = hit-call score of the fitted dose curve at least 0.9, where 1 is the maximum)
Sequence of human CYP1A1, CYP1A1 (gene 1543) (P04798 whole entry, looked up): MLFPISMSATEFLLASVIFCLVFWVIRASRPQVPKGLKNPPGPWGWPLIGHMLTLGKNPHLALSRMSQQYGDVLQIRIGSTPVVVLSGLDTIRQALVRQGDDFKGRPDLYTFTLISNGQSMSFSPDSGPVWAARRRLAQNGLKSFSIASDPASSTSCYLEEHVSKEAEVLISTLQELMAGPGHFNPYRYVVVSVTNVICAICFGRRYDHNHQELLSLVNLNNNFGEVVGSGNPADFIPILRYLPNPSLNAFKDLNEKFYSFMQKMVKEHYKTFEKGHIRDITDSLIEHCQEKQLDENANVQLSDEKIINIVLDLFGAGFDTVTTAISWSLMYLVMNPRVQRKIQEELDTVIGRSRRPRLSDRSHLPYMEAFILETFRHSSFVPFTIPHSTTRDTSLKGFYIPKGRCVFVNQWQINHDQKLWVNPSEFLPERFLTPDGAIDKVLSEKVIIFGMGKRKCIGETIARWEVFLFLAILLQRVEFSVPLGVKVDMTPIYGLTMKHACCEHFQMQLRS
Outline: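 Recombinant CYP1A1 with a fluorogenic substrate, cell-free, read 1 h after dosing; acetonitrile as negative control. Single-concentration screen at 10 uM in duplicate, then concentration-response up to 20 uM for chemicals meeting ~30% inhibition threshold.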

[10] = target: human CYP2A6, CYP2A6 (gene 1548) (UniProt P11509); assay: NVS_ADME_hCYP2A6: NovaScreen (NVS) CYP450-related Enzyme Activity (ADME) Assay for human CYP2A6 (AID 2283099; active = hit-call score of the fitted dose curve at least 0.9, where 1 is the maximum)
Sequence of human CYP2A6, CYP2A6 (gene 1548) (P11509 whole entry, looked up): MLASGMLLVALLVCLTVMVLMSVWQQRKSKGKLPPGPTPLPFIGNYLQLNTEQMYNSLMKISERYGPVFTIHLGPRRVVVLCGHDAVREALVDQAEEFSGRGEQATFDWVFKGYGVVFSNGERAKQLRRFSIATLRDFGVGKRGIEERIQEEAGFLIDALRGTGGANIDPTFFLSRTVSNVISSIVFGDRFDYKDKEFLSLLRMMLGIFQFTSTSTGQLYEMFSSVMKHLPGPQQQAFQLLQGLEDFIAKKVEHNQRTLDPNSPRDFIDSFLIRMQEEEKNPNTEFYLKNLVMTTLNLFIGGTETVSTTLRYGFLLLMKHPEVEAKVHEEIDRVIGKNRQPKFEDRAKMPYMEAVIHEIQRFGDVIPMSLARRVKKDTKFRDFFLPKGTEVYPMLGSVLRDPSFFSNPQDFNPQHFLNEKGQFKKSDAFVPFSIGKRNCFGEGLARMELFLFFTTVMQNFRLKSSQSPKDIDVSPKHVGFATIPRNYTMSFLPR
Description: NVS_ADME_hCYP2A6 is a biochemical, single-readout assay that uses extracted gene-proteins from insect cells in a cell-free assay. Measurements were taken 0.5 hour after chemical dosing in a 96-well plate.NVS_ADME_hCYP2A6 is one of one assay component(s) measured or calculated from the NVS_ADME_hCYP2A6 assay. It is designed to make measurements of enzyme activity, a form of enzyme reporter, as detected with fluorescence intensity signals by Fluorescence technology.Data from the assay component NVS_ADME_hCYP2A6 was analyzed into 1 assay endpoint. This assay endpoint, NVS_ADME_hCYP2A6, was analyzed in the positive analysis fitting direction relative to Acetonitrile as the negative control and baseline of activity. Using a type of enzyme reporter, loss-of-signal activity can be used to understand changes in the enzymatic activity as they relate to the gene CYP2A6. Furthermore, this assay endpoint can be referred to as a primary readout, because this assay has produced multiple assay endpoints where this one serves a enzymatic activity function. To generalize the intended target to other relatable targets, this assay endpoint is annotated to the cyp intended target family, where the subfamily is xenobiotic metabolism.
Binding assays used specific radioligands (tritiated, iodinated) with non-radioactive competitive displacement ligands in agonist or antagonist protocols (as indicated) and various reference compounds and inhibitors to titrate specific binding to receptors and transporters. Most enzyme assays (CYPs, kinases, phosphatases, proteases, HDACs) used recombinant protein and specific substrates (fluorescence mostly, some colorimetric and radioactive) and inhibitors, followed by a biochemical separation of substrate and product. All assays for the biochemical HTS were initially run in duplicate at a single concentration (10 uM for CYP450 assays and 25 uM for all others). Assay-chemical combinations meeting a pre-defined threshold (e.g., 30% inhibition and other criteria defined below) were then run in singleton concentration-response format with maximum concentration of 20 uM for CYPs and 50 uM for all others. Each assay was run with positive and negative controls, and concurrent controls on every plate. The follow-up (secondary) screen tested active chemical-pairs in concentration series, as well as a few additional assays not tested in the primary screen, some selected negative inactives, and several cases re-run in the concentration series for confirmatory purposes.

Measured: AC50

Sequence of E-selectin (Homo sapiens) (P16581 whole entry, looked up): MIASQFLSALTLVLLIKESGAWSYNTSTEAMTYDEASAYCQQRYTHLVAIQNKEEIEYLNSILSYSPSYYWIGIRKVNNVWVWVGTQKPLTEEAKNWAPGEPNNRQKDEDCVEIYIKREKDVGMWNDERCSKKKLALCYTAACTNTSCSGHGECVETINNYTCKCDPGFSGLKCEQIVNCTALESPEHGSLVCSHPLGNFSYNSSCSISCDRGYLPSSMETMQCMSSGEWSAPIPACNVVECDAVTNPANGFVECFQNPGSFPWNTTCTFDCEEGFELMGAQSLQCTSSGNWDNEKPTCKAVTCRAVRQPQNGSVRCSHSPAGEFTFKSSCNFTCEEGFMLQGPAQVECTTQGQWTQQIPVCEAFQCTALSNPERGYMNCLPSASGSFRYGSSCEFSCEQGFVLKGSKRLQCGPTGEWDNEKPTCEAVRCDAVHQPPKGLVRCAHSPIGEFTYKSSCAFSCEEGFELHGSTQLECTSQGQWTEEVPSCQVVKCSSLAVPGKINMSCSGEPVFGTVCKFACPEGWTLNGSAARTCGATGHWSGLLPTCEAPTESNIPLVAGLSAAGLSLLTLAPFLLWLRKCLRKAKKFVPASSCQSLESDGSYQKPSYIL

CCCCOC(=O)c1ccccc1C(=O)O
not listed: [9] | [10]
inactive: all other assays above

CCCOc1nn(C(=O)NS(=O)(=O)c2ccccc2C(=O)OC)c(=O)n1C
not listed: [8] | [9] | [10]
inactive: all other assays above

COP(=O)(OC)C(O)C(Cl)(Cl)Cl (stereo unspecified)
active: [2] 32.5 µM | [6] 8.98 µM
inactive: [1] | [3] | [4] | [5] | [7]

CSc1nc(NC(C)C)nc(NC(C)C)n1
active: [1] 36.5 µM | [9] 6.84 µM
not listed: [10]
inactive: all other assays above

CC1=NNC(=O)N(/N=C/c2cccnc2)C1
not listed: [8] | [9] | [10]
inactive: all other assays above

CCc1cccc(C)c1N(C(=O)CCl)C(C)COC (stereo unspecified)
not listed: [9] | [10]
inactive: all other assays above

O=[N+]([O-])c1cc(C(F)(F)F)c(Cl)c([N+](=O)[O-])c1Nc1ncc(C(F)(F)F)cc1Cl
active: [1] 2.24 µM and 3.79 µM | [2] 1.51 µM and 2.65 µM | [3] 3.49 µM and 2.45 µM | [4] 814 nM and 2.03 µM | [5] 1.81 µM and 3.64 µM | [6] 318 nM and 526 nM | [7] 3.84 µM

CSc1nnc(C(C)(C)C)c(=O)n1N
not listed: [8] | [9] | [10]
inactive: all other assays above

CC(C1CC1)C(O)(Cn1cncn1)c1ccc(Cl)cc1 (stereo unspecified)
active: [8] 5.27 µM
not listed: [9] | [10]
inactive: all other assays above

CC[C@H](C)[C@H]1O[C@]2(C=C[C@@H]1C)C[C@@H]1C[C@@H](C/C=C(\C)[C@@H](O[C@H]3C[C@H](OC)[C@@H](O[C@H]4C[C@H](OC)[C@@H](NC)[C@H](C)O4)[C@H](C)O3)[C@@H](C)/C=C/C=C3\CO[C@@H]4[C@H](O)C(C)=C[C@@H](C(=O)O1)[C@]34O)O2
active: [1] 3.38 µM | [2] 4.95 µM | [3] 8.62 µM | [4] 2.6 µM | [5] 2.16 µM | [6] 1.69 µM | [7] 5.06 µM
inactive: [8]

CCOP(=S)(OCC)Oc1cc(C)nc(C(C)C)n1
not listed: [9] | [10]
inactive: all other assays above

Nc1c(Cl)cc([N+](=O)[O-])cc1Cl
active: [2] 10.1 µM | [10] 2.05 µM
not listed: [8] | [9]
inactive: all other assays above

COP(=O)(NC(C)=O)SC (stereo unspecified)
not listed: [9] | [10]
inactive: all other assays above

Cc1cc(C2CC2)nc(Nc2ccccc2)n1
inactive: [1] | [3] | [5]
active: [2] 34.4 µM | [6] 34.3 µM | [7] 15 µM

CCc1cccc(CC)c1N(COC)C(=O)CCl
inactive: [3] | [5]
active: [1] 29.4 µM | [2] 14.2 µM | [6] 23.6 µM | [7] 20 µM

C[N+]1(C)CCCCC1
not listed: [8] | [9] | [10]
inactive: all other assays above

CNc1cnn(-c2cccc(C(F)(F)F)c2)c(=O)c1Cl
active: [2] 19.2 µM | [4] 7.99 µM | [5] 10.9 µM | [9] 6.11 µM
not listed: [10]
inactive: all other assays above

CN(C)C(=O)Nc1cccc(C(F)(F)F)c1
not listed: [8] | [9] | [10]
inactive: all other assays above

CCCOCC(=Nc1ccc(Cl)cc1C(F)(F)F)n1ccnc1
active: [1] 26 µM | [2] 11.6 µM | [3] 32.4 µM | [4] 31 µM | [5] 15.9 µM | [6] 24.5 µM | [7] 27.9 µM | [8] 0.999 µM | [9] 4.18 µM
inactive: [10]

CCC(=O)Nc1ccc(Cl)c(Cl)c1
inactive: [1] | [2] | [3] | [5] | [6] | [7]
